# CF NFkB inh: blocks PAF-induced NF-kB reporter in cystic fibrosis cells. KKLEB NF-kB-GFP reporter, GFP fluorescence overnight. inhibition, % at 5 µM. actives 0.86% (n = 360,000). AID 588850;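 active = at least 50% inhibition at 5 µM, scaled per plate between neutral and stimulator controls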;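 also: PAF is a Pseudomonas aeruginosa culture filtrate used as stimulus; plate controls were PAF-stimulated DMSO wells for no effect and unstimulated DMSO wells for full effect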
# TROY NFkB inh: TROY signaling inhibition; AID 1347056; inhibition, % at 10 µM; actives 0.98% (n = 360,000); Q293 LMP1-TROYcd NF-kB luciferase reporter, 4 h;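 active = compounds whose plate-normalised and pattern-corrected inhibition of the luciferase reporter signal at the single screening dose is 50% or more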
# KKLEB tox: counter-screen for CF NF-kB inhibitors: cytotoxicity; AID 602141; activity change (cytotoxicity), % at 5 µM; KKLEB CF airway cells viability, ATPlite luminescence, overnight; active compounds read low; cells stimulated with P. aeruginosa culture filtrate; actives 0.36% (n = 360,000);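 active = corrected activity change at or below -50% at 5 µM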
# TWEAK-Fn14 inh: TWEAK-Fn14 signaling inhibition; TWEAK-stimulated Fn14 reporter cells, luciferase luminescence, 8 h; inhibition, % at 10 µM; actives 2% (n = 360,000); in the data active = inhibition above about 50%
# Peg3 prom inh: reduces Peg3 promoter-driven luciferase expression in HeLa | HeLa PEG-Prom luciferase reporter, luminescence, overnight | inhibition, % at 20 µM | actives 1.7% (n = 360,000);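 active = inhibition of at least 50% at 20 µM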
# HIF-2a block: HIF-2a inhibition | inhibition, % at 18.8 µM | 786-0 RCC cells HIF-2a reporter, luciferase luminescence, overnight | AID 624352 | actives 0.72% (n = 360,000);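 active = inhibition of the luminescence signal of 40% or more relative to plate controls, in a single-dose primary screen at 18.75 µM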
# Numbers without * were called inactive; x = no result given. This is a sample that favours compounds with a hit; in the whole collection about 4% have one here.
SMILES,CF NFkB inh,TROY NFkB inh,KKLEB tox,TWEAK-Fn14 inh,Peg3 prom inh,HIF-2a block
O=S(=O)(c1ccccc1)N1CCN(S(=O)(=O)c2ccc(F)cc2)CC1,5,14,-2,-10,-5,14
N#C/C(=C(/O)COC(=O)CSc1ccc(Cl)cc1)c1nc2ccccc2[nH]1,3,6,-3,2,75*,7
CC(=O)Nc1ccc(OCC(=O)c2cc(C)ccc2C)cc1,4,3,5,2,3,8
O=C(Nc1ccccc1)c1ccc(-c2ccccc2)s1,-34,-27,10,-8,-341,-310
FC(F)(F)c1cccc(N2CCN(c3ccc4nnc(-c5ccccc5)n4n3)CC2)c1,-7,-9,-4,-28,19,-13
CS(=O)(=O)c1ccc(C(=O)OCC(=O)NC(=O)C2COc3ccccc3O2)cc1[N+](=O)[O-] (configuration not stated),8,8,24,55*,8,1
COc1cc(NC(=O)c2ccc(N3CC4CC(C3)c3cccc(=O)n3C4)c(NC(=O)c3ccncc3)c2)cc(OC)c1OC (configuration not stated),-12,-5,-8,-17,3,17
Cc1ccc(C(=O)OCC(=O)c2cc(C)n(CC3CCCO3)c2C)cc1 (configuration not stated),-1,72*,5,64*,-262,-92
CC1CCC(NC(=O)c2ccc3c(c2)OCO3)CC1 (configuration not stated),0,0,4,54*,-93,-43
COc1cc(C=O)ccc1OC(=O)Nc1ccccc1,-16,-16,10,-26,-64,-79
C[C@@H]1CCCCO[C@H](CN(C)Cc2ccc(C(F)(F)F)cc2)[C@H](C)CN([C@@H](C)CO)C(=O)c2cc(NC(=O)Cc3ccccc3)ccc2O1,22,28,-8,15,50*,-30
COc1ccc(C2=Nn3c(nnc3-c3ccccc3Cl)SC2)cc1OC1CCCC1,46,53*,-9,8,20,29
CCOCc1c(C(=O)NC2=Nc3ccccc3NC(CC)=C2C(=O)OCC)oc2ccccc12,86*,17,-99*,23,66*,-9
CC(=O)c1ccccc1NC(=O)c1ccc2c(c1)NC(=O)C(C)S2 (configuration not stated),-3,-16,-15,-5,-160,-219
C#CCN(C[C@@H]1[C@@H](OC(=O)NCc2ccco2)[C@@H](OC(=O)NCc2ccco2)Cn2c(=O)n(CCCCCC)c(=O)n21)S(=O)(=O)c1ccc(C)cc1,28,-5,7,-21,-10,-1
Cc1ccc(C(C(=O)NC(C)(C)C)N(Cc2ccco2)C(=O)Cn2nnc(-c3cccs3)n2)cc1 (configuration not stated),4,-16,-2,13,18,21
CC1(Oc2ccc(CC#N)cc2)CCN(Cc2ccccc2OC(F)F)C1 (configuration not stated),7,-1,-6,-7,0,1
COc1ccc(Nc2nc(NC(C)C)nc3ccsc23)cc1OC,0,-1,-13,29,16,4
Cc1ccc(Nc2nc(CSc3nnnn3-c3ccccc3)cs2)cc1,22,38,-5,58*,-19,-39
O=C(Nc1ccccn1)c1onc2c1CCCC2,-7,59*,-7,89*,32,37
Cc1ccc2oc(-c3ccc(NC(=O)c4cccnc4)cc3)nc2c1,-2,13,13,56*,-147,-287
COc1ccc(CNC(=O)CN2C(=O)NC3(CCCCCCC3)C2=O)cc1,0,6,15,1,1,0
O=C(O)c1[nH]c2ccc(Cl)cc2c1CC(=O)N1CCN(C(=O)c2ccco2)CC1,5,-1,9,-7,-3,17
Cc1cccc(C)c1NC(=O)COc1ccc2c(C)c(Cc3ccccc3)c(=O)oc2c1C,16,7,-22,-37,73*,16
Cc1cc(C)n(CCNC(=O)c2cc(COc3ccc4ncccc4c3)on2)n1,7,13,-1,9,1,-9
SMILES,CF NFkB inh,TROY NFkB inh,KKLEB tox,TWEAK-Fn14 inh,Peg3 prom inh,HIF-2a block
CS(=O)(=O)N1CCN(c2ccccc2NC(=O)c2ccc([N+](=O)[O-])o2)CC1,-44,-6,2,6,18,-14
COc1ccc(-c2csc(/C(C#N)=C/Nc3ccc4c(c3)OCCO4)n2)cc1,62*,-6,-64*,-10,28,3
Cc1ccc(C(=O)c2ccccc2C(=O)OCC(=O)Nc2ccc(SC(F)F)cc2)cc1,-1,22,2,53*,1,-23
CCN(CC)C(=O)[C@H]1C[C@H](CC(=O)NCC23CC4CC(CC(C4)C2)C3)C(=O)N2CCc3c([nH]c4ccc(Cl)cc34)[C@]12C,25,45,-6,54*,59*,-7
O=c1[nH]c(CSc2nnc(Nc3ccccc3)s2)nc2ccccc12,-6,-19,2,-12,8,2
OCCNc1nc(Cl)nc(NCc2ccco2)n1,28,-16,-13,20,11,0
CCC(=O)OCOc1ccc(/C=C2/CCC(CN(C)C)C2=O)cc1 (configuration not stated),-4,-7,-2,37,100*,93*
Cc1nc(SCC(=O)O)c2oc3ccccc3c2n1,-3,-13,-3,-5,6,21
O=C(CCN1C(=O)/C(=C\c2ccccc2)SC1=S)N1CCCCC1,33,-28,0,26,94*,45*
CSc1cccc(NC(=O)CNS(=O)(=O)c2ccccc2)c1,9,-15,-6,1,-25,-28
CC(=O)c1ccccc1NC(=O)CN1C(=O)NC2(CCCCCCC2)C1=O,8,10,1,-3,-22,14
COCCCN=C1NN=C(c2cc(C)n(-c3ccccc3F)c2C)CS1,2,6,-24,59*,-2,21
Cc1onc(C(=O)N2CCC(C(N)=O)CC2)c1-c1ccccc1Cl,-7,1,1,87*,5,11
Nc1cccnc1Oc1ccccc1F,-8,68*,1,9,2,10
CC(C)C[C@H]1CNC(=S)N1CC1CCCN1C[C@H](Cc1ccc(O)cc1)N1C[C@H](Cc2ccccc2)N(CC2CCCCCC2)C1=S (some centres not stated),10,-11,2,2,-14,-6
CC(C)(C)C(=O)OCc1ccc(C2=CC(=O)CC(C)(C)C2=O)cc1,9,-50,17,-1,-14,-54
Cc1ccc(C(=O)Nc2cccc(C(F)(F)F)c2)cc1Nc1cncnc1,29,8,-3,-3,18,9
O=c1c(Cc2ccc(Cl)cc2Cl)c(O)ccn1Cc1ccc(Cl)cc1,-2,51*,0,-3,10,12
O=Nc1c(O)[nH]c2ccc(Cl)c(Cl)c12,41,13,19,19,57*,21
Cc1ccc(OC(=O)CN2C(=O)c3ccccc3C2=O)cc1C,-20,-5,10,9,-7,5
COc1ccc(NC(=O)CSc2n[nH]c(=O)n2C2CC2)cc1OC,-13,-11,14,0,-1,17
CC1(C)Cc2ccccc2C(C(=O)c2ccccc2)=N1,13,1,0,10,5,27
